Bioassay records as filed in PubChem.
Wnt bcat act: Wnt/beta-catenin pathway activators, primary screen, cell-based, plate reader, single point | 300,000 compounds, 1.2% hits | activation, % at 9.35 µM | AID 743398, 2014 | Wnt/beta-catenin reporter cell assay, activator; in the data active means activation above about 30%, passing the limit was not always enough; inconclusive means no clear call, values can overlap the other calls;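 further: 0% = neutral control wells and 100% = positive control wells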
esBAF inh: Bmi1 luciferase reporter increase in mESCs, primary screen, esBAF inhibitor project, mouse ES cells, Bmi1 luciferase knock-in, single point; 24 h; 100% = twice the neutral-well signal; 350,000 compounds, 2% hits; AID 602393, 2012; reporter increase, % at 12.5 µM; in the data active means activation above about 40%; inconclusive means no clear call, values can overlap the other calls;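 further: 0% = median of the plate's neutral control wells and 100% = double that signal; a rise in the Bmi1 reporter signal indicates esBAF inhibition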
FXN GAA850 act: FXN promoter activators, primary screen, cell-based, luciferase luminescence, HEK293 lucGAA850; HEK293 lucGAA850 FXN promoter luciferase reporter, 24 h; percent of 10 µM SAHA response; activation, % at 6 µM; 360,000 compounds, 0.56% hits; AID 540364, 2011;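 active means activation above the average of all compounds screened plus 3 SD, cutoff fixed separately per campaign, cut at about 7.5% in these data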;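 further: 0% = DMSO wells and 100% = 10 µM SAHA wells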
MITF TRPM1 HTS: activators of MITF-driven TRPM1 promoter reporter, primary screen, cell-based, SK-MEL-5, luciferase, single point | SK-MEL-5 TRPM1-promoter luciferase, 24 h; % of positive control, neutral wells = 0 | activation, % at 12.5 µM | 300,000 compounds, 0.75% hits | AID 588334, 2011;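 active means mean activation of at least 80% with every replicate also reaching 80%; inconclusive means mean reaches 80% but some replicate falls short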;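 further: 0% = neutral control wells and 100% = parthenolide positive control wells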
Statin myotox sup: suppressors of statin myotoxicity in C2C12 myotubes, primary screen, cell-based, single point, plate reader. C2C12 myotubes + simvastatin, ATP luminescence, 48 h; scaled: DMSO 0, geranylgeraniol control 100. rescue of ATP level, % at 7.49 µM. 330,000 compounds, 0.78% hits;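 active means mean ATP rescue above about 67%, or every replicate alone reaching that limit, limit read from the data, passing the limit was not always enough; inconclusive means no clear call, values can overlap the other calls; inactive means mean under the limit and some replicate under it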;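 further: myotubes were challenged with 10 µM simvastatin during compound exposure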
GAA30 FXN cntr: GAA30 FXN promoter activators, confirmation, counter-screen for GAA850 frataxin promoter activator project, cell-based, luminescence, HEK293, lucGAA30, triplicate | activation, % at 6 µM | AID 588350, 2011 | shares compounds with FXN GAA850 act | 1,900 compounds, 66% hits | HEK293 lucGAA30 FXN promoter luciferase, 24 h; DMSO = 0%, 5 µM ipriflavone = 100%;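 active means mean activation above the mean of solvent-only control wells plus 3 SD, cut at about 22% in these data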;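 further: counterscreen of GAA850 promoter hits where activity marks nonselective or luminescence artifacts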
GAA850 confirm: FXN GAA850 promoter activators in reporter cells, confirmation, cell-based, luminescence, HEK293 lucGAA850, triplicate. shares compounds with FXN GAA850 act. HEK293 lucGAA850 FXN promoter luciferase reporter, 24 h; 100% = activation by SAHA. activation, % at 6 µM. 1,900 compounds, 86% hits;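 active means mean activation above a set limit taken from the primary screen, cut at about 8% in these data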;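 further: 0% = DMSO wells and 100% = 10 µM SAHA wells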
* marks the source's active call; other numbers are inactive results; ? = inconclusive; / = not tested or not shown. The list is not random: actives were taken first. Their share in the collection is about 3.3%.

SMILES | Wnt bcat act | esBAF inh | FXN GAA850 act | MITF TRPM1 HTS | Statin myotox sup | GAA30 FXN cntr | GAA850 confirm
O=C(N/N=C/c1ccc(OC(=O)c2ccco2)cc1)c1ccccn1 | 15 | / | 7.8* | 32 | / | 115* | 33*
CC(C)(C)n1nnnc1C(c1cccs1)N(Cc1ccc(Cl)cc1)CC1CCCO1 (configuration not stated) | / | / | 7.8* | -6 | / | 20 | 17*
Cc1ccc(/C=N/Nc2ncnc3nc[nH]c23)cc1 | 47* | 0 | 17* | 74 | 5 | 123* | 56*
Cc1ccccc1OCCCCn1cnc2ccccc21 | / | -30 | 0 | / | -20 | / | /
COc1ccc2[nH]c3c(C)c4ccncc4c(C)c3c2c1 | -18 | -6 | 12* | -96 | -418 | -25 | 64*
Cc1cc(C)n2c(=O)c3ccc(Cl)cc3nc2c1C#N | 2 | / | 0 | -11 | / | / | /
O=C(COc1ccc(Cl)cc1)Nc1cccc(-c2ccc(N3CCOCC3)nn2)c1 | 30 | -38 | 3 | 71 | -31 | / | /
O=c1oc2ccccc2cc1-c1nc2ccccc2o1 | 35* | -2 | 8.4* | 46 | 5 | 122* | 37*
C/C=C/CSc1nc2c(c(=O)[nH]c(=O)n2C)n1Cc1ccc(C)cc1 | -6 | 11 | 29* | -3 | 34 | 13 | 17*
COCC(=O)NCCc1nc2ccccc2[nH]1 | -1 | 5 | 16* | / | 0 | 22* | 7.9*
O=C(NCCN1CCOCC1)NC1(C(F)(F)F)Oc2ccc(Cl)cc2O1 (configuration not stated) | 1 | / | 15* | -4 | / | 36* | 20*
O=C1OC(/C(=C\Nc2cc(Cl)ccc2O)[N+](=O)[O-])c2ccccc21 (configuration not stated) | -9 | / | 12* | -6 | / | 51* | 5
CN=c1scc(-c2ccco2)n1/N=C/c1ccc(O)c(O)c1 | -6 | / | 16* | -2 | / | 44* | 23*
O=C(c1ccco1)N1CCN(c2nc3ccsc3c(=O)s2)CC1 | 5 | 39 | 4 | 43 | 8 | / | /
COc1ccc(OC)c(S(=O)(=O)N2CCN(CC(O)CN3CCOCC3)CC2)c1 (configuration not stated) | -1 | -13 | 1 | 2 | -10 | / | /
O=C(Nc1ccc(N2CCN(C(=O)c3ccccc3)CC2)cc1)c1cccnc1 | -2 | -2 | 0 | 2 | 6 | / | /
CN1[C@@H]2c3ccc(-c4ccncc4)c(=O)n3C[C@H]1[C@H](CO)[C@H]2C(=O)Nc1nccs1 | / | 6 | / | / | -8 | / | /
O=C(Nc1cccc(NC(=O)c2ccc(-c3ccc(Br)cc3)o2)c1)c1ccccc1 | / | / | 0 | 43 | / | / | /
N/C(Cc1ccc(Cl)cc1Cl)=N\OC(=O)Cc1cccs1 | 12 | 26 | 3 | 4 | -5 | / | /
COc1ccc(CNC(=O)N(C)C[C@H]2OCc3ccccc3-c3ccccc3C(=O)N([C@H](C)CO)C[C@H]2C)cc1 | / | -2 | / | / | 6 | / | /
O=S(=O)(c1cccs1)N1CCN(c2ccccc2F)CC1 | -2 | 0 | 7.7* | 7 | 13 | 12 | 7
COc1ccc(C)cc1NC(=O)c1ccc(NS(=O)(=O)c2cccc3cccnc23)cc1 | 0 | / | 7 | -7 | / | / | /
CC(/C=N/NC(=O)c1sc(N)nc1C)=C\c1ccccc1 | ? | / | 8.1* | 120* | / | 116* | 41*
O=C(/C=C/c1ccc(O)c(O)c1)OCCc1ccccc1 | 9 | -68 | 16* | 80 | 14 | 31* | 23*
O=[N+]([O-])/C=C\c1ccc(N2CCCC2)c(F)c1 | / | 3 | 8.6* | -92 | 3 | 19 | 31*
SMILES | Wnt bcat act | esBAF inh | FXN GAA850 act | MITF TRPM1 HTS | Statin myotox sup | GAA30 FXN cntr | GAA850 confirm
Cc1cccc(C2CC(c3ccccc3)Nc3ncnn32)c1 (configuration not stated) | -1 | 11 | 19* | / | 9 | 10 | 9.6*
CC(=O)Nc1sc(N/N=C\c2ccccc2F)nc1-c1cccs1 | 2 | / | -9 | -12 | / | / | /
O=C(NCC[C@H]1CC[C@H](NC(=O)C2CCC2)[C@H](CO)O1)c1cnccn1 | / | -1 | / | / | 9 | / | /
Cc1c(C=NCCOCc2ccccc2)cnn1C | / | / | 10* | 18 | / | 18 | 9.0*
CCOC(=O)Cc1csc(NC(=O)NC2(C(F)(F)F)Oc3ccc(Cl)cc3O2)n1 (configuration not stated) | / | / | 8.5* | 3 | / | 44* | 17*
Cc1ccc(-c2nnc3c4ccccc4c(C)nn23)cc1S(=O)(=O)N1CCN(CCO)CC1 | / | 25 | 7.6* | / | / | 32* | 17*
CN=c1scc(-c2ccccc2F)n1/N=C/c1ccc(O)c(O)c1O | -7 | -78 | -1 | -86 | 4 | / | /
O=C(O)c1ccc(-c2ccccc2Cl)o1 | / | -3 | 1 | 8 | 0 | / | /
C[C@@H]1CN([C@@H](C)CO)C(=O)c2cc(C#C[C@@H](C)O)cnc2O[C@H]1CN(C)C(=O)Nc1ccc(C(F)(F)F)cc1 | / | 5 | / | / | 4 | / | /
O=[N+]([O-])c1cc(/C=N\O)ccc1Oc1ccc(F)cc1 | / | / | 9.4* | 6 | / | 51* | 25*
Cc1cc(NC(=O)CSCC(=O)Nc2cc(C(F)(F)F)ccc2N2CCOCC2)no1 | 0 | -9 | 1 | 4 | -3 | / | /
